Compounds with a hit are over-represented: about 0.68% of the library has one in this group of screens.
RN4220 kill – kills Staphylococcus aureus RN4220 | 330,000 tested, 0.33% active | S. aureus RN4220 growth, OD600, 16 h | AID 1259311 | inhibition, % (no concentration beside the values); in the data active means inhibition above about 85%;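 further: plate controls were untreated cells for no effect and reference antibiotic for full effect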
Rv3671c inh – Rv3671c (M. tuberculosis) protease inhibition; P9WHR9; inhibition, % at 5.96 µM; 320,000 tested, 0.048% active; in the data active means inhibition above about 38%;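 further: extracellular domain of Rv3671c used as enzyme; 0% = enzyme with DMSO and 100% = no enzyme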
Target sequence (P9WHR9 whole entry, looked up, the tested form may be a part): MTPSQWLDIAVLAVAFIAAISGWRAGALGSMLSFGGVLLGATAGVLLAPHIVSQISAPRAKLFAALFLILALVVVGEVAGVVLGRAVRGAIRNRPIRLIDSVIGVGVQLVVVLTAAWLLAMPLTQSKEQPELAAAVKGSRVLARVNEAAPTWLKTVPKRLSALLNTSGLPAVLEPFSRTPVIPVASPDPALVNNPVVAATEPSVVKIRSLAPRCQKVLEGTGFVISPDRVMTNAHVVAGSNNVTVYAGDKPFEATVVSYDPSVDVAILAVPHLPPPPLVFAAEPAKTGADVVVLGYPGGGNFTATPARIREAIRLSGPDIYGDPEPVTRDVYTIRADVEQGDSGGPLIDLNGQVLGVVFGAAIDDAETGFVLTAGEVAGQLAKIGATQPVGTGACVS
Sa ugtP lethal – growth inhibition of S. aureus ugtP deletion strain; S. aureus RN4220 ugtP deletion, OD600 growth, 16 h; growth inhibition, % (concentration not given with the values); 330,000 tested, 0.54% active; AID 1259309; in the data active means growth inhibition above about 68%;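 further: plate controls were untreated wells for no effect and antibiotic for full effect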
Mtb betalactam – beta-lactam sensitization of Mtb H37Rv; M. tuberculosis H37Rv growth with meropenem, percent inhibition; inhibition, % at 25 µM; 330,000 tested, 0.27% active; AID 434955; call rule not given here;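 further: growth measured after seven days incubation then overnight dye step; 0% = bacteria only wells and 100% = bacteria with antibiotic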
Mtb hypoxia inh – Mtb hypoxia fluorescent reporter inhibition; M. tuberculosis hypoxia-regulated fluorescent reporter, fluorescence; fluorescence inhibition, % (test concentration not listed); 300,000 tested, 0.1% active; in the data active means fluorescence inhibition mostly above about 23%, no sharp cut-off; inactive means mostly below about 17%
Mtb UGM inh – Mtb UDP-galactopyranose mutase inhibition; purified UGM, fluorescence polarization probe displacement; 320,000 tested, 0.06% active; AID 504406; inhibition, % at 10 µM; P9WIQ1; in the data active means inhibition above about 10%, passing the limit was not always enough; inconclusive means no clear call, values can overlap the other calls
Numbers without * were called inactive; ? = inconclusive; nt = no result given; + = active, no number.

SMILES | RN4220 kill | Rv3671c inh | Sa ugtP lethal | Mtb betalactam | Mtb hypoxia inh | Mtb UGM inh
CCC1(C)Cc2ccccc2-c2nc(NN)[nH]c(=O)c21 (stereo not given) | 7 | -3 | 1 | 0 | -4 | -1
COc1ccc(CNC(=O)C2CC(c3ccc(OC)cc3)=NO2)cc1 (stereo not given) | 1 | 4 | 4 | -9 | -1 | 4
COCCCNC1=C(Cl)C(=O)c2ccccc2C1=O | 33 | -1 | 14 | 4 | -18 | -2
COC(=O)C1CN(C#N)N(c2ccc(Cl)cc2)C12c1ccccc1-c1ccccc12 (stereo not given) | 90* | 2 | 96* | 75 | 11 | -2
C#CCn1cc(C=NNc2nc3ccccc3[nH]2)c2ccccc21 | -5 | nt | -18 | nt | 4 | nt
Cc1ccc(C[n+]2ccccc2)cc1 | -16 | -9 | -4 | -3 | 1 | 2
COc1ccc(C(=O)N2C(=S)NC(=O)/C2=C\c2ccc(C)cc2)cc1 | -9 | -38 | 100* | 19 | 2 | 5
CN(CC(Cc1ccccc1)N(CC(Cc1cccc2ccccc12)N(CCc1ccccc1)N=O)N=O)N=O (stereo not given) | 5 | nt | 7 | nt | 17 | nt
NC(=O)c1c(NC(=O)C2COc3ccccc3O2)sc2c1CCN(Cc1ccccc1)C2 (stereo not given) | -1 | -3 | 2 | 15 | -6 | 19*
COc1ccc(C2=CSC(/N=C/c3ccc(F)cc3)=NN2)cc1 | nt | 7 | nt | -8 | nt | 0
COC(=O)NN=Cc1ccc([N+](=O)[O-])s1 | 20 | nt | 14 | nt | 9 | nt
CCc1ccc(-c2csc(-c3c[nH]c4ccccc34)n2)cc1 | -2 | -7 | 85* | 94 | -2 | 1
COc1ccccc1N1N=C(C(=O)c2ccccc2)C2C(=O)N(c3ccc(Br)cc3)C(=O)C21 (stereo not given) | -1 | 1 | 2 | 3 | 3 | 31*
CCCCCCCn1c2c(c(=N)c3ccccc31)CCC2 | 25 | -11 | 89* | 58 | 6 | 0
O=C(NC1CC1)C1=CC(c2coc3ccccc3c2=O)CC(OCCCCO)O1 (stereo not given) | 5 | nt | 4 | nt | 21 | nt
O=C(N/N=C/c1cc([N+](=O)[O-])ccc1O)C12CC3CC(CC(C3)C1)C2 | nt | 6 | nt | 99 | nt | 0
N=c1c2c(n(Cc3ccc(Br)cc3)c3c1CCC3)CCCC2 | 41 | -6 | 99* | -2 | 24 | -1
Cc1cccc(Cn2cc(/C=C/[N+](=O)[O-])c3ccccc32)c1 | 52 | -35 | 25 | 4 | 4 | 0
Cc1cc(C(=O)CCl)c(C)n1CCc1ccc(Cl)cc1 | 93* | 2 | 97* | 100 | 19 | 0
Cc1ccc(S(=O)(=O)N(C)N=O)cc1 | 99* | 2 | 99* | 5 | 0 | -3
CCCCN(C(=O)CSc1nnc(-c2ccccc2)o1)c1c(N)n(CCC)c(=O)[nH]c1=O | 3 | -2 | 3 | 5 | 30* | -2
COc1ccc(C2=NOC(CNC(N)=S)C2)cc1 (stereo not given) | 73 | -3 | 83* | 57 | nt | -1
FC(F)(F)Oc1ccc(NC(=S)Nc2ccc(OC(F)(F)F)cc2)cc1 | 99* | -4 | 92* | 91 | 13 | -3
O=C1c2cccc3c(N4CCCCC4)ccc(c23)C(=O)N1CCO | 6 | -3 | 0 | -1 | 2 | 30*
O=C1C=C(c2cccc3c2sc2ccccc23)CC(c2ccc(F)cc2)C1 (stereo not given) | -6 | nt | 9 | nt | 13 | nt
SMILES | RN4220 kill | Rv3671c inh | Sa ugtP lethal | Mtb betalactam | Mtb hypoxia inh | Mtb UGM inh
O=[N+]([O-])c1cc(Cl)cc(C=NNC(=S)Nc2ccc(S(=O)(=O)N3CCOCC3)cc2)c1O | 21 | nt | -15 | nt | 20 | nt
Cc1n[nH]c(C)c1N1C(=O)c2cccc3c(N4CCCCCC4)ccc(c23)C1=O | 3 | 19 | -4 | 68 | -8 | 14*
CC1CCC2C(C)C(=O)OC3OC4(C)CCC1C32OO4 (stereo not given) | 7 | 0 | 21 | 5 | 81* | 2
O=C(NN=Cc1ccc([N+](=O)[O-])o1)c1ccc2c(c1)OCO2 | 88* | nt | 98* | nt | 3 | nt
O=C1c2cccc3cccc(c23)C(=O)N1CC1CCN(CC(O)COc2ccc3ccccc3c2)CC1 (stereo not given) | 59 | -7 | 14 | 100 | 10 | 2
CC1CC(O)c2cc(Cl)ccc2N1 (stereo not given) | 7 | nt | -2 | nt | 8 | nt
CCOC(=O)C1Oc2ccccc2C(c2ccc(C)cc2)=C1C(=O)OC (stereo not given) | 0 | nt | 95* | nt | 5 | nt
CCN1CCN(C(=O)NC(C(=O)NC2C(=O)N3C(C(=O)O)=C(CSc4nnnn4C)CSC23)c2ccc(O)cc2)C(=O)C1=O (stereo not given) | 101* | nt | 100* | nt | 25 | nt
Cc1ccc(-c2cc3ccccc3nc2N2CCCC2)cc1 | -3 | 8 | 89* | 99 | nt | -1
CCc1ccc(OCC(O)CN2CCC(CN3C(=O)c4cccc5cccc(c45)C3=O)CC2)cc1 (stereo not given) | 80 | -1 | 85* | 100 | -10 | 3
Cn1nnnc1SCC1=C(C(=O)O)N2C(=O)C(NC(=O)Cn3nc(C(F)F)cc3C3CC3)C2SC1 (stereo not given) | 100* | 3 | 101* | 20 | nt | 3
NC(=O)C1=CC(c2ccc(C(F)(F)F)cc2)CC(OCc2ccc(CO)cc2)O1 (stereo not given) | 9 | nt | 4 | nt | 17 | nt
Cc1cccnc1Nc1nc(-c2ccccc2)cs1 | -2 | 6 | 25 | 53 | 17 | 2
O=C(/C=C/c1cccs1)NC(=S)Nc1ccccc1 | 97 | -9 | + | -3 | 7 | -3
CCCn1c2c(c(=N)c3c1CCC3)CCCC2 | 3 | 3 | 3 | 2 | 10 | -4
Cc1ccc(NC(=O)C(C)N=C2NS(=O)(=O)c3ccccc32)cc1 (stereo not given) | 11 | -4 | 3 | -8 | 5 | 1
CCOc1ccc(Br)cc1C1=CC(=O)CC(c2ccc(OC)cc2)C1 (stereo not given) | 5 | nt | 9 | nt | 12 | nt
Cc1ccc(Oc2cc([N+](=O)[O-])cc3c2C(=O)Nc2ccccc2O3)cc1 | 97* | 0 | 91* | -3 | 9 | 1
NCCCCc1ccc2ccc3cccc4ccc1c2c34 | 101* | nt | 100* | nt | 9 | nt
O=C(N/N=C/c1ccc(-c2cccc(C(F)(F)F)c2)o1)c1ccccc1Br | nt | -22 | nt | 4 | nt | 3
CCCCC1CNCCN1CCc1cc(C(F)(F)F)cc(C(F)(F)F)c1 (stereo not given) | 1 | nt | 5 | nt | 12 | nt
O=C1C(=O)c2cccc3cccc1c23 | 2 | -26 | 5 | -4 | -2 | -2

Assay outcomes from PubChem.
